# According to PMC7862700, “An all-to-all approach to the identification of sequence-specific readers for epigenetic DNA modifications on cytosine”:
# Key:
# Experiment in all cases: DAPPL (digital affinity profiling via proximity ligation, sequencing); 10 mM Tris-HCl pH 7.5, 50 mM NaCl, 1 mM DTT, 4% glycerol, room temperature, 30 min; GST-TFs on glutathione beads, 16-mer random dsDNA library, 0.1% formaldehyde crosslink after washing; high values mean tight binding
# FEV = target: T1, FEV (Homo sapiens, UniProt Q99581 1-238); details: protein: recombinant; tags: N-terminal GST; dsDNA, one strand shown
# T1 sequence: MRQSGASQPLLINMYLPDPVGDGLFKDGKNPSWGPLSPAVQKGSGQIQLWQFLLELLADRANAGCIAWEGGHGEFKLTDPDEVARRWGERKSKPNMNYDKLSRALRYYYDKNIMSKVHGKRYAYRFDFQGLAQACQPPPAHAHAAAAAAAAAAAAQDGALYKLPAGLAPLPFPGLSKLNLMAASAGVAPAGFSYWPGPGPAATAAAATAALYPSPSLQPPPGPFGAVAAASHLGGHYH
# How it was run: (§1)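 Yeast served to express human transcription factors as GST fusions, which were then captured on glutathione beads and labelled with DNA barcodes. Pooled with a tag-only sample, they were incubated with 200 nmole of a 16-mer random double-stranded DNA library for 30 min at room temperature in Tris/NaCl/DTT/glycerol buffer, washed, crosslinked with 0.1% formaldehyde, ligated by proximity, amplified by PCR and sequenced. Dividing each hexamer's read frequency for a factor by its frequency for the tag-only sample gives the binding signal.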
# ETV5 = ETV5 (Homo sapiens, UniProt P41161 1-510); details: protein: recombinant; tags: N-terminal GST; dsDNA, one strand shown
# How it was run: as §1
# HSF1 = HSF1 (Homo sapiens, UniProt Q00613 1-529); details: protein: recombinant; tags: N-terminal GST; chain copies: 3; dsDNA, one strand shown
# How it was run: as §1
# SPIC = target: T2, SPIC (Homo sapiens, UniProt Q8N5J4 1-248); details: protein: recombinant; tags: N-terminal GST; dsDNA, one strand shown
# T2 sequence: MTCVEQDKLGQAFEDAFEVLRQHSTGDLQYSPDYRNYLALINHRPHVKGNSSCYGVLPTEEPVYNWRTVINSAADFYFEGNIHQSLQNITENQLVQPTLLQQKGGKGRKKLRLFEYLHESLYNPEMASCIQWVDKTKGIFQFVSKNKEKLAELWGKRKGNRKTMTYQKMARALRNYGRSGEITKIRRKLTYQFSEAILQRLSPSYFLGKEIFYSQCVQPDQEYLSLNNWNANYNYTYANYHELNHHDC
# How it was run: as §1
# ELF4 = ELF4 (Homo sapiens, UniProt Q99607 1-663); details: protein: recombinant; tags: N-terminal GST; dsDNA, one strand shown
# How it was run: as §1
# ELK4 = target: T3, ELK4 (Homo sapiens, UniProt P28324-2 1-405); details: protein: recombinant; tags: N-terminal GST; dsDNA, one strand shown
# T3 sequence: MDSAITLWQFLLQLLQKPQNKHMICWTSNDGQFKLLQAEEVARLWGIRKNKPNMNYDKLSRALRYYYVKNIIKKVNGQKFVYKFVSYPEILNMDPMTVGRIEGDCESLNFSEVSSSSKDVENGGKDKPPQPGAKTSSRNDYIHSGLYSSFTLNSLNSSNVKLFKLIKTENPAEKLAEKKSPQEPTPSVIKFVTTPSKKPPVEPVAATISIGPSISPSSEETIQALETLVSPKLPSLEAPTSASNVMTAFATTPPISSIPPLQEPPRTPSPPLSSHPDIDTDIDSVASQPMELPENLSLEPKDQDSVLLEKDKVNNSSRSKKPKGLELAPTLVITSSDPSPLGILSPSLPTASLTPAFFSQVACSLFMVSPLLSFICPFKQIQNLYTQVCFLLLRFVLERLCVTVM
# How it was run: as §1
# ETV2 = target: T4, ETV2 (Homo sapiens, UniProt O00321 1-342); details: protein: recombinant; tags: N-terminal GST; dsDNA, one strand shown
# T4 sequence: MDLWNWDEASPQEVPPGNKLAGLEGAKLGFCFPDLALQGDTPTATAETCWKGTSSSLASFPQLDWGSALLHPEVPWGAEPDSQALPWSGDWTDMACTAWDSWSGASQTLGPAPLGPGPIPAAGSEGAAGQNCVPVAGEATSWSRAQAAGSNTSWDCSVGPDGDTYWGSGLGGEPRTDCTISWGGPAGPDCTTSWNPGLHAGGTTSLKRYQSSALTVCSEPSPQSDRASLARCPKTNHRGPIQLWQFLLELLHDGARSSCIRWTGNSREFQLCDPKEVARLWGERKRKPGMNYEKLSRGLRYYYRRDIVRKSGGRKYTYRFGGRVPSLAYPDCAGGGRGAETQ
# How it was run: as §1
# ELF3 = target: T5, ELF3 (Homo sapiens, UniProt P78545 1-371); details: protein: recombinant; tags: N-terminal GST; dsDNA, one strand shown
# T5 sequence: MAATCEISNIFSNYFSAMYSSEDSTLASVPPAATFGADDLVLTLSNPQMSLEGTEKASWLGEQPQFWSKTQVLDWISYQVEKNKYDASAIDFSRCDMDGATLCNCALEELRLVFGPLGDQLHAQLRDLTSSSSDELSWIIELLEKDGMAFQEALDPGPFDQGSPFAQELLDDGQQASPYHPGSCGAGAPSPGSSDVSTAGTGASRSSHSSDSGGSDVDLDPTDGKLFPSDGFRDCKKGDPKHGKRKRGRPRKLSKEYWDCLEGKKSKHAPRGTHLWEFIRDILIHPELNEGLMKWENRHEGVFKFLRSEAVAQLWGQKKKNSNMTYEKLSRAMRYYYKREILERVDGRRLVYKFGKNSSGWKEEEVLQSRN
# How it was run: as §1
# CRX = CRX (Homo sapiens, UniProt O43186 1-299); details: protein: recombinant; tags: N-terminal GST; dsDNA, one strand shown
# How it was run: as §1
# ETV1 = ETV1 (Homo sapiens, UniProt P50549 1-477); details: protein: recombinant; tags: N-terminal GST; dsDNA, one strand shown
# How it was run: as §1
# ERF = target: T6, ERF (Homo sapiens, UniProt P50548 1-548); details: protein: recombinant; tags: N-terminal GST; dsDNA, one strand shown
# T6 sequence: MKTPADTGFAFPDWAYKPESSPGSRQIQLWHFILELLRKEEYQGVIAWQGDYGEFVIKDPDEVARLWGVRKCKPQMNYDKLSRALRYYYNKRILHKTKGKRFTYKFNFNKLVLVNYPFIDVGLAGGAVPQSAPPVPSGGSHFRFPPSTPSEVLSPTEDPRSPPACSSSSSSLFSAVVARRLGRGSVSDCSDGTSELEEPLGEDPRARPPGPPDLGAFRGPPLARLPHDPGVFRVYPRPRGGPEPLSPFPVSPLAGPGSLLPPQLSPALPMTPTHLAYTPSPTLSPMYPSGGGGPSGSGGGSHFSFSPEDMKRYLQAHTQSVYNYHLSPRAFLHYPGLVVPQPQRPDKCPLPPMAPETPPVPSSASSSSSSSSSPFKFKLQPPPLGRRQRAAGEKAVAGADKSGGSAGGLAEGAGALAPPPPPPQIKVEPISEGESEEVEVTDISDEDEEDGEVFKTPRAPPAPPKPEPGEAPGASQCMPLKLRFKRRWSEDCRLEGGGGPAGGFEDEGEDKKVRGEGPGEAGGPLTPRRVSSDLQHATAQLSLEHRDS
# How it was run: as §1
# ETV3L = target: T7, ETV3L (Homo sapiens, UniProt Q6ZN32 1-361); details: protein: recombinant; tags: N-terminal GST; dsDNA, one strand shown
# T7 sequence: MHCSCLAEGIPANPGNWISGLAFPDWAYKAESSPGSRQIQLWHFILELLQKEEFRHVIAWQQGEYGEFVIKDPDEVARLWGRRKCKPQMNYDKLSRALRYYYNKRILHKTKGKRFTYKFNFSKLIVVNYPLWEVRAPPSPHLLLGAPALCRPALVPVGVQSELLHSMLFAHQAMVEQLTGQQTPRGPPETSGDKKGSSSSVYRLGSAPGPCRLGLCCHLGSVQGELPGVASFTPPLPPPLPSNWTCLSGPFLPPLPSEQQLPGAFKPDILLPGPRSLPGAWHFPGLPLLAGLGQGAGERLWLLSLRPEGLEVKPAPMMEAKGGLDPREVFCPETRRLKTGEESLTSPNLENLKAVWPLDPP
# How it was run: as §1
# ETS2 = target: T8, ETS2 (Homo sapiens, UniProt P15036 1-469); details: protein: recombinant; tags: N-terminal GST; dsDNA, one strand shown
# T8 sequence: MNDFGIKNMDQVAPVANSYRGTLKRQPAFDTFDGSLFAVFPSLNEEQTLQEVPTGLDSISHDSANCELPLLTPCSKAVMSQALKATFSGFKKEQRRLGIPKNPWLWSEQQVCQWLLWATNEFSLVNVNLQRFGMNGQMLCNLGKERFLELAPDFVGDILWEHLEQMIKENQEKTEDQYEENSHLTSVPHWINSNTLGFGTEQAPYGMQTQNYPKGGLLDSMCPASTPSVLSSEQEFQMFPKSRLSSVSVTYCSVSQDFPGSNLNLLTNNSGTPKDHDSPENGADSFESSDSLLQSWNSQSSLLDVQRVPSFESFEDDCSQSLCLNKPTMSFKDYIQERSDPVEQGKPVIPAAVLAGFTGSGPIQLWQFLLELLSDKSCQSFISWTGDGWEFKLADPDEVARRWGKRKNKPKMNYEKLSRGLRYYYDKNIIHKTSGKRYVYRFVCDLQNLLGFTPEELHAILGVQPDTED
# How it was run: as §1
# SPDEF = target: T9, SPDEF (Homo sapiens, UniProt O95238 1-335); details: protein: recombinant; tags: N-terminal GST; dsDNA, one strand shown
# T9 sequence: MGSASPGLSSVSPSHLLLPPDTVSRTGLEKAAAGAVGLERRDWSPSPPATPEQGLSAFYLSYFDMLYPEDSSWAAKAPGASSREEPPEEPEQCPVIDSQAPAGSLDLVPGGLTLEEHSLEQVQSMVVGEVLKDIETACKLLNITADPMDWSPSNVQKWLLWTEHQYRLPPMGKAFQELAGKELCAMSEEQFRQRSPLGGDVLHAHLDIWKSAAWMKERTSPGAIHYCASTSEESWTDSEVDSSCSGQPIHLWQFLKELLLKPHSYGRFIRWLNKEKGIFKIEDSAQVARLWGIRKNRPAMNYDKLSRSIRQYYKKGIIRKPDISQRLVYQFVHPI
# How it was run: as §1
# ETV7 = target: T10, ETV7 (Homo sapiens, UniProt Q9Y603 1-341); details: protein: recombinant; tags: N-terminal GST; dsDNA, one strand shown
# T10 sequence: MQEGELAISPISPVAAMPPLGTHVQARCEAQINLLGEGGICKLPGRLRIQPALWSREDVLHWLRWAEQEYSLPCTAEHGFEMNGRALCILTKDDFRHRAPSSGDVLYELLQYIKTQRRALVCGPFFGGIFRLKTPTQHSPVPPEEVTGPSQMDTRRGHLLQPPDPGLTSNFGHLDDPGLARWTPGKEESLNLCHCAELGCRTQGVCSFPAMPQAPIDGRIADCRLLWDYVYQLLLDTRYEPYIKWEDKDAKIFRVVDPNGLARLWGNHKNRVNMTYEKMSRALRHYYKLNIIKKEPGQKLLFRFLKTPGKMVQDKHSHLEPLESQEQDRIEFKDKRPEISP
# How it was run: as §1
# ELF5 = target: T11, ELF5 (Homo sapiens, UniProt Q9UKW6-2 1-255); details: protein: recombinant; tags: N-terminal GST; dsDNA, one strand shown
# T11 sequence: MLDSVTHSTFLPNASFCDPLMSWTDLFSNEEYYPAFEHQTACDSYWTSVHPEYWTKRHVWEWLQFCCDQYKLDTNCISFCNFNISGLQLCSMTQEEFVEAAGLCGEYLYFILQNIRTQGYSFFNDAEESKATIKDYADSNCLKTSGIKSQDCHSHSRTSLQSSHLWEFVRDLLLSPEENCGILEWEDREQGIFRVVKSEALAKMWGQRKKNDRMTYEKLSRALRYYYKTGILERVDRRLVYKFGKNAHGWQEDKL
# How it was run: as §1
# ETV3 = target: T12, ETV3 (Homo sapiens, UniProt P41162-2 1-143); details: protein: recombinant; tags: N-terminal GST; dsDNA, one strand shown
# T12 sequence: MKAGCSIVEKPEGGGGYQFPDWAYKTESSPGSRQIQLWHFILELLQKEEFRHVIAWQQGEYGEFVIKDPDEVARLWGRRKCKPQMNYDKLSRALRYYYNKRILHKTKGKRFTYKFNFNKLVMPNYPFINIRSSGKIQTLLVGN
# How it was run: as §1
# ETV6 = ETV6 (Homo sapiens, UniProt P41212 1-452); details: protein: recombinant; tags: N-terminal GST; dsDNA, one strand shown
# How it was run: as §1
# CRX, sequence (O43186 whole entry): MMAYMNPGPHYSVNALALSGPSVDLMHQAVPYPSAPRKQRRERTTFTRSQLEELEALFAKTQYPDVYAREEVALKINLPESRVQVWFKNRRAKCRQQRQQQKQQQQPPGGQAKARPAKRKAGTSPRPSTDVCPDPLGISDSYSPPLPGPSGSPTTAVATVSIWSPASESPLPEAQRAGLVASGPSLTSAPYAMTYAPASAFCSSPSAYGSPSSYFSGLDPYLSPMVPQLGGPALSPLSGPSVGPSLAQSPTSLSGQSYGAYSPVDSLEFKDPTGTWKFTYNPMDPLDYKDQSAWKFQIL
# ETV5, sequence (P41161 whole entry): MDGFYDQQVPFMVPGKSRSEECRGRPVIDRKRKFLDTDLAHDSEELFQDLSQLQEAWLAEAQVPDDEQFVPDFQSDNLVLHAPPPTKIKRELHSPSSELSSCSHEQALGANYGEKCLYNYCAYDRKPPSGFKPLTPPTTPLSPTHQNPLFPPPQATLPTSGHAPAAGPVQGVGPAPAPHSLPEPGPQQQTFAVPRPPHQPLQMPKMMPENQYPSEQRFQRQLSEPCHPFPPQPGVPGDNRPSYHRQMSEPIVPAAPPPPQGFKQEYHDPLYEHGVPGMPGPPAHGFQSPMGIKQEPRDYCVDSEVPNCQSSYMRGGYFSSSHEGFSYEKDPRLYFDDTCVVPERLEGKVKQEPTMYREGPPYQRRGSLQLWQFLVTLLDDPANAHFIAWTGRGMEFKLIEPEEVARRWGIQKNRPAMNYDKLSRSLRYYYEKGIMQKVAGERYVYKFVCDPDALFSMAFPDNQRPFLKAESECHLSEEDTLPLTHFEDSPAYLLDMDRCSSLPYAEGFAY
# ELF4, sequence (Q99607 whole entry): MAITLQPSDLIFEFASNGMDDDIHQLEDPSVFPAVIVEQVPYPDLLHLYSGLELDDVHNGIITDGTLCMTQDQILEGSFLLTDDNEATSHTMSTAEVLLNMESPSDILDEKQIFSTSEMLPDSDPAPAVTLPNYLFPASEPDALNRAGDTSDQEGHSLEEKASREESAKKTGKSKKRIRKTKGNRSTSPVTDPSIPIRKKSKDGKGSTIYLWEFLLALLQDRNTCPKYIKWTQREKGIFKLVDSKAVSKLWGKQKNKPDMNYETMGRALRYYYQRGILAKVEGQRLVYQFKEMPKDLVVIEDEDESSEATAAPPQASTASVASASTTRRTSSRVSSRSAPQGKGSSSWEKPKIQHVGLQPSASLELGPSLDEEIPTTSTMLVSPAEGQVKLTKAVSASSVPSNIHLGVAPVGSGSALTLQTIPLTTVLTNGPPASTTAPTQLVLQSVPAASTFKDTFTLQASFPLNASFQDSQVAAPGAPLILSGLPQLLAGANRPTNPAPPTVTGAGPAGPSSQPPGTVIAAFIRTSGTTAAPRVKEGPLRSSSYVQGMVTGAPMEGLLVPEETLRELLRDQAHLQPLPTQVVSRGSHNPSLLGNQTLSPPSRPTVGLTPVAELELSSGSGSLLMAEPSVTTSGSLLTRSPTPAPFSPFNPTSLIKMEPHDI
# HSF1, sequence (Q00613 whole entry): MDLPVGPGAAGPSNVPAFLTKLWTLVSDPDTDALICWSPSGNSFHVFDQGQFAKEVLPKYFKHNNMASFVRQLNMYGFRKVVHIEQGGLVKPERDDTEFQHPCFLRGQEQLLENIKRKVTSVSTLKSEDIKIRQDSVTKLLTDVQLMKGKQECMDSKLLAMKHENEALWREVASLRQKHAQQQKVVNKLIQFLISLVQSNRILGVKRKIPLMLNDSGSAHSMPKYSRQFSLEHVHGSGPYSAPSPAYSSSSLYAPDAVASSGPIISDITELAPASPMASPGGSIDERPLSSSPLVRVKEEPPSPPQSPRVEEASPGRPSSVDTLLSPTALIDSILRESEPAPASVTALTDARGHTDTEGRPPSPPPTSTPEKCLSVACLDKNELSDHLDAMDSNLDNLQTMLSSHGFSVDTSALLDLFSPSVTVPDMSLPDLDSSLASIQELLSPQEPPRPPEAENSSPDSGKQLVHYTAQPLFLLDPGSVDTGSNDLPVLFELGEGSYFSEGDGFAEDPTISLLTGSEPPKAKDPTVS
# ETV6, sequence (P41212 whole entry): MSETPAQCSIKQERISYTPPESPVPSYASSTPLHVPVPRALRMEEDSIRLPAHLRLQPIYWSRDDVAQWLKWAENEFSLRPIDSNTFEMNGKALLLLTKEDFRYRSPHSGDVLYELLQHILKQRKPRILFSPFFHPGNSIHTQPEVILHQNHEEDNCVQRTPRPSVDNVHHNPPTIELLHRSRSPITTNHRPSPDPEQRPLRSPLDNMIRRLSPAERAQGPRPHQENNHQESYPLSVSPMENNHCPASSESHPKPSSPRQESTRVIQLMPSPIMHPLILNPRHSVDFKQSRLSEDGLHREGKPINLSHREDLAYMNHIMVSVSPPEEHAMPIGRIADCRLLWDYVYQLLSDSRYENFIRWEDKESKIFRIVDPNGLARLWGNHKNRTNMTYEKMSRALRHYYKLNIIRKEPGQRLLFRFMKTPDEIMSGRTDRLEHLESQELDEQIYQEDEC
# ETV1, sequence (P50549 whole entry): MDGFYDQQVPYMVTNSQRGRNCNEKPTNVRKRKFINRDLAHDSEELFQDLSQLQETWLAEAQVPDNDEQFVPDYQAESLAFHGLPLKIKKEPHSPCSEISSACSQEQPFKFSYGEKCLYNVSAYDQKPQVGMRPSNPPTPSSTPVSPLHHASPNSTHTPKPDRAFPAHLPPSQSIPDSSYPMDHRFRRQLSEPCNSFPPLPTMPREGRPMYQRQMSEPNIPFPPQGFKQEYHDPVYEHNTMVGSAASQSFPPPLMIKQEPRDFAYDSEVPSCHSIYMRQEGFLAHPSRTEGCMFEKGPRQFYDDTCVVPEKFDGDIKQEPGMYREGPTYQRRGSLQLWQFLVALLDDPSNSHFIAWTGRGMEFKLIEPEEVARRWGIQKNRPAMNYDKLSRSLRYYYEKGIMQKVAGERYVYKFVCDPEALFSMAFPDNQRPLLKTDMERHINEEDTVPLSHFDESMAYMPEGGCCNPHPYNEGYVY
sequence,measurement,setting,value
TCTATA,binding signal,FEV,"1.15 fold enrichment (6-mer frequency, TF over GST control)"
same,binding signal,ETV5,"1.17 fold enrichment (6-mer frequency, TF over GST control)"
same,binding signal,HSF1,"1.4 fold enrichment (6-mer frequency, TF over GST control)"
same,binding signal,SPIC,"1.26 fold enrichment (6-mer frequency, TF over GST control)"
same,binding signal,ELF4,"1.23 fold enrichment (6-mer frequency, TF over GST control)"
same,binding signal,ELK4,"1.24 fold enrichment (6-mer frequency, TF over GST control)"
same,binding signal,ETV2,"1.03 fold enrichment (6-mer frequency, TF over GST control)"
same,binding signal,ELF3,"1.08 fold enrichment (6-mer frequency, TF over GST control)"
same,binding signal,CRX,"1.36 fold enrichment (6-mer frequency, TF over GST control)"
same,binding signal,ETV1,"1.08 fold enrichment (6-mer frequency, TF over GST control)"
same,binding signal,ERF,"1.15 fold enrichment (6-mer frequency, TF over GST control)"
same,binding signal,ETV3L,"1.09 fold enrichment (6-mer frequency, TF over GST control)"
same,binding signal,ETS2,"1.2 fold enrichment (6-mer frequency, TF over GST control)"
same,binding signal,SPDEF,"1.15 fold enrichment (6-mer frequency, TF over GST control)"
same,binding signal,ETV7,"1.1 fold enrichment (6-mer frequency, TF over GST control)"
same,binding signal,ELF5,"1.08 fold enrichment (6-mer frequency, TF over GST control)"
same,binding signal,ETV3,"1.06 fold enrichment (6-mer frequency, TF over GST control)"
same,binding signal,ETV6,"1.07 fold enrichment (6-mer frequency, TF over GST control)"
